# The supplement of paper PMC3545927
# The other results are listed elsewhere or left out. The true hit rate is not given.
# Biological target: furin, P09958
# Assay: furin cleavage Z-score vs untreated control; higher = more cleavage, active = 3.5 or more, inactive = 1 or less, 8 variable residues between constant flanks
# Summary of the method: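 Read counts from sequencing released DNA gave abundance for each bead-bound 8-mer peptide–cDNA fusion cut by purified furin over 7.5, 15 or 30 min. The cleavage Z-score compares log counts with furin-free reactions after lowess adjustment and median absolute deviation scaling.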
# 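Note: purified furin at 1:10 enzyme:substrate in 50 mM HEPES pH 7.5.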
# furin, P09958, sequence (P09958 whole entry): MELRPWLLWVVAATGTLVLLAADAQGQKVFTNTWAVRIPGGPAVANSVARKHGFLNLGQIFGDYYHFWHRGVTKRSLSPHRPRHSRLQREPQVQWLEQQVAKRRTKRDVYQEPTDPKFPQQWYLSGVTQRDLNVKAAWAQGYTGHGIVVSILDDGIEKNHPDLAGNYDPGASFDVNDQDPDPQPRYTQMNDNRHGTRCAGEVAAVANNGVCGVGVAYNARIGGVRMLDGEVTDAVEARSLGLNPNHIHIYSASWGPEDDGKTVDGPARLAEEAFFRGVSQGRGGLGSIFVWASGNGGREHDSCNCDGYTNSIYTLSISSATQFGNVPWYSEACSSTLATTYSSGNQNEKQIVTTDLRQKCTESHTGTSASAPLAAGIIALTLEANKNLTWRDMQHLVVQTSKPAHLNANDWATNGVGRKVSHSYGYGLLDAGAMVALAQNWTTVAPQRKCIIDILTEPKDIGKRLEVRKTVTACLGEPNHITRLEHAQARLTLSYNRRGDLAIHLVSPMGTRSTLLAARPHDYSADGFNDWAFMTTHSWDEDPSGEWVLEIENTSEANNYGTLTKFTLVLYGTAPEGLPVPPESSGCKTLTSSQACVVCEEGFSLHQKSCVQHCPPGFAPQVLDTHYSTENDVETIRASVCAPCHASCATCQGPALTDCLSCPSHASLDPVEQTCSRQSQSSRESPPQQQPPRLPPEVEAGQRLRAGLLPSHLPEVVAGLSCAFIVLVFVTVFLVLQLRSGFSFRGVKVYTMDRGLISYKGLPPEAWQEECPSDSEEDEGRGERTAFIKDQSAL
Sequence,furin cleavage Z-score (7.5 min),furin cleavage Z-score (15 min),furin cleavage Z-score (30 min)
CATTPCSRSWAGNASASA [HC1893],0.791 (inactive),0.627 (inactive),-0.432 (inactive)
CAPLRDWAHNAGNASASA [HC638],0.639 (inactive),0.256 (inactive),0.786 (inactive)
CASTPCSAHTAGNASASA [HC2578],-0.678 (inactive),-2.17 (inactive),0.0661 (inactive)
CARHSRKKRLAGNASASA [FS-1259],8.52 (active),11.2 (active),9.02 (active)
CARKMRPARLAGNASASA [FS-1260],3.41,4.23 (active),4.92 (active)
CARKIRIKGIAGNASASA [FS-2558],0.0544 (inactive),-0.85 (inactive),-1.75 (inactive)
CARKIRKKRLAGNASASA [FS-84],9.24 (active),9.01 (active),7.01 (active)
CARKMRLGDAAGNASASA [FS-1728],0.749 (inactive),0.395 (inactive),-0.759 (inactive)
CARHSRQVLLAGNASASA [FS-2947],0.717 (inactive),2.58,2.14
CARHSRSQGAAGNASASA [FS-2948],-0.651 (inactive),0.879 (inactive),-0.497 (inactive)
CARKVRDKISAGNASASA [FS-1961],-0.364 (inactive),-1.5 (inactive),1.37
CARKVREAYLAGNASASA [FS-2427],5.91 (active),6.8 (active),7.91 (active)
CAFFCFAWYLAGNASASA [HC546],-1.2 (inactive),-0.615 (inactive),-0.815 (inactive)
CAELIEANLLAGNASASA [HC1273],-1.11 (inactive),-1.92 (inactive),0.0877 (inactive)
CARYSRSSAAAGNASASA [FS-1811],1.3,1.43,0.767 (inactive)
CARWGRFLLQAGNASASA [FS-3128],0.358 (inactive),1.41,0.253 (inactive)
CARVVRELLQAGNASASA [FS-1805],5.28 (active),8.9 (active),7.51 (active)
CARAARSLLQAGNASASA [FS-1679],1.57,0.802 (inactive),5.01 (active)
CAWLAGLFYHAGNASASA [HC379],-1.56 (inactive),-0.299 (inactive),-1.72 (inactive)
CAPLEVIKGGAGNASASA [HC851],1.06,0.444 (inactive),0.579 (inactive)
CACHCGAEITAGNASASA [HC1175],-0.983 (inactive),-1.4 (inactive),-0.977 (inactive)
CAPAARFKKFAGNASASA [FS-367],-0.438 (inactive),-0.599 (inactive),-0.45 (inactive)

Sequence,furin cleavage Z-score (7.5 min),furin cleavage Z-score (15 min),furin cleavage Z-score (30 min)
CAPAARRRRSAGNASASA [FS-1146],11.4 (active),10.2 (active),8.82 (active)
CAVFKRRRRSAGNASASA [FS-1101],12.7 (active),11.3 (active),8.61 (active)
CALAARGARLAGNASASA [FS-682],-1.17 (inactive),0.199 (inactive),0.619 (inactive)
CATALRRARSAGNASASA [FS-200],1.48,0.619 (inactive),0.983 (inactive)
CALAARRRRSAGNASASA [FS-264],10.9 (active),11 (active),8.11 (active)
CATAQRRRRSAGNASASA [FS-877],8.41 (active),7.47 (active),6.08 (active)
CAELEVVTSTAGNASASA [HC2272],-0.698 (inactive),-0.669 (inactive),-1.12 (inactive)
CAYEMEECSQAGNASASA [HC1789],0.403 (inactive),-0.566 (inactive),1.37
CANLLPAILSAGNASASA [HC1101],-0.111 (inactive),0.993 (inactive),-0.0781 (inactive)
CANWSPTTALAGNASASA [HC323],-0.0824 (inactive),-0.415 (inactive),-0.513 (inactive)
CAAQLLRIPQAGNASASA [HC328],-1 (inactive),1.5,0.847 (inactive)
CAMEECSTHLAGNASASA [HC1738],0.958 (inactive),0.401 (inactive),0.22 (inactive)
CAVTPCSGSWAGNASASA [HC1830],-0.794 (inactive),-0.739 (inactive),-0.453 (inactive)
CAEKAVERRSAGNASASA [FS-1191],0.591 (inactive),2.02,0.505 (inactive)
CAKDSRFFRYAGNASASA [FS-808],0.318 (inactive),-0.509 (inactive),1.08
CATAQRHRRYAGNASASA [FS-628],8.01 (active),10.1 (active),9.56 (active)
CAAKAKRRRSAGNASASA [FS-744],10.8 (active),11.8 (active),8.83 (active)
CAGNITRVESAGNASASA [HC1280],-0.34 (inactive),-0.548 (inactive),1.72
CAPEARLRRVAGNASASA [FS-839],0.0356 (inactive),3.09,2.39
CARFARLRRVAGNASASA [FS-853],4.92 (active),7.36 (active),5.85 (active)
CAYVSRLRRVAGNASASA [FS-1441],4.8 (active),5.42 (active),4.8 (active)
